Assay results from PubChem BioAssay (NCATS).
Unmarked numbers belong to inactive results. Inconclusive results are not listed. The source made the active and inactive calls. Unless noted, the call rests on the fitted dose curve; in most records, active means well fitted curve in the direction sought with a large enough effect; inconclusive means small, poorly fitted or top-dose-only effect, or another doubt; inactive means no such curve, though single readings can be large; an effect the other way counts as inactive or inconclusive.

Legend:
[1] = biological target: Lysosomal acid glucosylceramidase (Homo sapiens) (UniProt P04062); assay: Glucocerebrosidase-p2 (AID 348; in the data active means potency below about 10 µM; further: potency means the concentration at half of the fitted maximal effect); details: purified GBA, blue fluorogenic substrate, 40 min
Outline: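 Compounds titrated from 0.6 nM upwards against 0.2 nM enzyme in pH 5.9 citric acid/KH2PO4, taurocholate, tween-20; blue fluorogenic substrate 80 uM, 40 min room temperature, stopped and read Ex 365/Em 440 for AC50.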

[2] = AP1 Signaling Pathway (AID 357; active means well fitted curve in either direction with a large enough effect, not every such curve was filed as active;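 further: ME-180 reporter cells stimulated with EGF at its EC50 level; on the % scale 0 is the no-effect control and ±100 the full control effect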); details: ME-180 AP-1-bla reporter, EGF-induced, beta-lactamase ratio, 5 h; at 7.69 µM (top of the series) unless noted
Outline: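 Titration-series screen for positive or negative modulators of EC50 EGF-induced signaling in ME-180 cells carrying an AP-1-driven beta-lactamase reporter. After 5 hours at 37 degrees Celsius, CCF4 460nm/530nm emission ratio gave %Activity; AC50 values derived.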

[3] = biological target: Cytochrome P450 1A2 (Homo sapiens) (UniProt P05177); assay: p450-cyp1a2 (AID 410; calls by dose curve; further: potency means the concentration at half of the fitted maximal effect;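 on activity change, negative = inhibition: -100% = full effect of reference inhibitor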); details: recombinant CYP1A2, luciferin-ME demethylation, luminescence; series mostly up to 57 µM
Outline: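 Inhibition was calculated relative to 57 uM furafylline (full inhibition). The reaction used human CYP1A2 at 20nM with Luciferin-ME at its Km, 100uM, driven by an NADPH-regenerating system for 60 min at room temperature.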

[4] = NFAT Signaling Pathway (AID 444; active means well fitted curve in either direction with a large enough effect, not every such curve was filed as active;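 further: carbachol stimulus at about its EC50 of 1 µM final; on the % scale 0 is the no-effect control and ±100 the full control effect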); details: Jurkat NFAT-bla M1, carbachol, beta-lactamase ratio, 5 h; at 7.69 µM (top of the series) unless noted
Outline: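 Read-out: CCF4 FRET ratio (460 nm/530 nm) after 1 h RT dye loading, used for %activity and AC50 from titration series. Cells: Jurkat NFAT-β-lactamase/M1 line, treated with compound plus 1 uM carbachol for 5 h, 37 °C.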

[5] = Stat Signaling Pathway (AID 446; active means well fitted curve in either direction with a large enough effect, not every such curve was filed as active;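 further: ME-180 cervical cancer cells given 40 pM IL-6 alongside compound; SIE-controlled beta-lactamase reporter measured as 460/530 nm FRET emission ratio; on the % scale 0 is the no-effect control and ±100 the full control effect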); details: ME-180 SIE beta-lactamase reporter, IL-6 stimulated, 5 h; series mostly up to 7.69 µM
Outline: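 IL-6/STAT signaling read in ME-180 cells via an SIE beta-lactamase reporter. Stimulus was 40 pM IL-6 (its AC50) for 5 hrs, so both activation and inhibition register.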

[6] = biological target: Glucocorticoid receptor (Homo sapiens) (UniProt P04150); assay: GR-EFC Redistribution (AID 451; calls by dose curve; further: potency means the concentration at half of the fitted maximal effect); details: CHO-K1 GR-EFC translocation, beta-gal luminescence, 2 h
Outline: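 Translocation of GR-ED fusion to nuclear EA restores b-gal, read by luminescence after 1 h room-temperature detection. Engineered CHO-K1 biosensor cells, 1,000/well, exposed 2 h at 37 C to titrations up to 46 uM final.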

[7] = biological target: Mitogen-activated protein kinase 10 (Mus musculus) (UniProt Q61831); assay: JNK3 AlphaScreen Assay (AID 530; active means well fitted curve in either direction with a large enough effect, not every such curve was filed as active;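 further: kinase came from lysate of stimulated human HepG2 cells; signal reports phosphorylation of biotinylated GST-cJun 1-79 at Ser73 with 10 µM ATP; on the % scale 0 is the no-effect control and ±100 the full control effect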); details: JNK3 lysate, c-Jun phosphorylation; series mostly up to 57.1 µM
Outline: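 Room-temperature AlphaScreen kinase assay; pre-activated HepG2 lysate as JNK3 source, biotin-GST-cJun(1-79) substrate, 10 uM ATP, compound 15 min preincubation.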

[8] = biological target: Cytochrome P450 3A4 (Homo sapiens) (UniProt P08684); assay: qHTS Assay for Activators of Cytochrome P450 3A4 (AID 885); details: recombinant CYP3A4, Luciferin-PPXE luminescence, 60 min; series mostly up to 57.1 µM; further: nearly all actives have a fitted effect of over 65% in size
Outline: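 Quantitative HTS format: compounds preincubated with 20nM human CYP3A4 and Luciferin-PPXE substrate at KM, reaction started by NADPH regeneration, stopped after 60 min, luciferase luminescence read 20 min later.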

[9] = biological target: Cytochrome P450 2D6 (Homo sapiens) (UniProt P10635); assay: qHTS Assay for Inhibitors and Substrates of Cytochrome P450 2D6 (AID 891); details: recombinant CYP2D6, luciferin-ME EGE luminescence; series mostly up to 57.1 µM; further: potency means the concentration at half of the fitted maximal effect; nearly all actives have a fitted effect of over 60% in size
Outline: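 Human CYP2D6 (5 nM) with 30 uM Luciferin-ME EGE (at Km) in 100 mM KPO4, compound preincubated 10 min, then NADPH regeneration system for 60 min at room temperature. Luciferin read by luminescence; normalized to 1.43 uM quinidine.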

[10] = biological target: Cytochrome P450 2C19 (Homo sapiens) (UniProt P33261); assay: qHTS Assay for Inhibitors and Substrates of Cytochrome P450 2C19 (AID 899); details: recombinant CYP2C19, luciferin-H EGE luminescence; series mostly up to 57.1 µM; further: potency means the concentration at half of the fitted maximal effect; nearly all actives have a fitted effect of over 60% in size
Outline: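 Luminescence readout of luciferin formed from 10uM Luciferin-H EGE (KM level) by 5 nM CYP2C19 in 50mM KPO4. 60 min NADPH-driven reaction at 37C after 10 min compound preincubation; data scaled to 57uM ketoconazole inhibition.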

[11] = biological target: Dual specificity protein kinase CLK4 (Homo sapiens) (UniProt Q9HAZ1); assay: qHTS Assay for Inhibitors of CDC-like Kinase 4 (Kinase-Glo Assay) (AID 1770); details: recombinant Clk4, Kinase-Glo ATP depletion luminescence; series mostly up to 66.7 µM; further: nearly all actives have a fitted effect of over 65% in size; further: potency means the concentration at half of the fitted maximal effect
Outline: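 Recombinant human Clk4 (25 nM) phosphorylated RS repeat peptide (100 uM) with 1 uM ATP in Tris pH 7.5/MgCl2/EGTA/DTT/Triton buffer for 4.5 h at room temperature. Residual ATP was quantified by Kinase-Glo luciferase luminescence.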

[12] = biological target: Dual specificity protein kinase CLK4 (Homo sapiens) (UniProt Q9HAZ1); assay: qHTS Assay for Inhibitors of CDC-like Kinase 4 (ADP-Glo Assay) (AID 1771); details: recombinant CLK4, ADP-Glo luminescence; series mostly up to 80 µM; further: nearly all actives have a fitted effect of over 70% in size; further: potency means the concentration at half of the fitted maximal effect
Outline: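 Kinase reaction: Clk4 at 25 nM, RS repeat peptide substrate at 100 uM, ATP at 1 uM, 1 hr, room temperature. Product ADP detected as luciferase signal via ADP-Glo.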

[13] = biological target: Ubiquitin carboxyl-terminal hydrolase 1 (Homo sapiens) (UniProt O94782); assay: Inhibitors of USP1/UAF1: Pilot qHTS (AID 504865); details: purified USP1/UAF1, Ub-rhodamine cleavage fluorescence; series mostly up to 54.9 µM;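 further: rhodamine fluorescence freed from ubiquitin-rhodamine substrate followed over time; top concentration of the series differs between compounds; on the % scale 0 is the no-effect control and ±100 the full control effect; nearly all actives have a fitted effect of over 35% in size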
Outline: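 USP1/UAF1 complex (1nM) preincubated with compound 15 min at room temperature, then Ub-Rho substrate (150nM final) added. Fluorescence read kinetically at 480/540 nm, 6 reads every 60 seconds. Buffer: 50mM HEPES pH 7.8, 0.5mM EDTA, 0.1 mg/ml BSA, 1mM TCEP, 0.01% Tween-20.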

[14] = biological target: Glucocorticoid receptor (Homo sapiens) (UniProt P04150); assay: GR-GFP Redistribution (AID 450;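 active means compounds whose dose series gives a full or clear partial fitted curve of increased nuclear translocation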; further: potency means the concentration at half of the fitted maximal effect); details: U2OS GR-GFP nuclear translocation, laser cytometry, 2 h
[15] = biological target: Cytochrome P450 3A4 (Homo sapiens) (UniProt P08684); assay: qHTS Assay for Inhibitors and Substrates of Cytochrome P450 3A4 (AID 884); details: recombinant CYP3A4, Luciferin-PPXE luminescence; series mostly up to 57.1 µM; further: potency means the concentration at half of the fitted maximal effect; nearly all actives have a fitted effect of over 50% in size
Outline: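 20 nM human CYP3A4 with 25 uM Luciferin-PPXE (at KM) in 200 mM KPO4, preincubated 10 min with compound; NADPH regeneration started a 60 min RT reaction. Luciferin detected by luminescence, normalized to 57 uM ketoconazole as full inhibition.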

[16] = qHTS Assay for Identification of Small Molecule Agonists for Hypoxia Response Element Signaling Pathway (AID 914; active means well fitted activation curve with a large enough effect in the signal ratio, with a control signal flat, not every such curve was filed as active; the % refers to the signal ratio; further: potency means the concentration at half of the fitted maximal effect; on activation: % of control where 0% means no effect); details: ME-180 (cervical carcinoma) HRE-bla reporter, beta-lactamase ratio, CoCl2, 17 h; activation: hits give high values
Outline: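 HRE-bla ME-180 assay for agonist-like enhancement of an EC50 CoCl2 stimulus: 17 h at 37 degrees Celsius, CCF4 for 2.5 h, ratiometric 460/530 nm signal converted to %Activity and fitted to AC50.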

[17] = biological target: Cytochrome P450 2C9 (Homo sapiens) (UniProt P11712); assay: qHTS Assay for Inhibitors and Substrates of Cytochrome P450 2C9 (AID 883); details: recombinant CYP2C9, luciferin-H luminescence, 60 min; series mostly up to 57.1 µM; further: potency means the concentration at half of the fitted maximal effect; nearly all actives have a fitted effect of over 60% in size
Outline: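 Luminescent read-out of deoxyluciferin hydroxylation, normalized to 57uM sulphaphenazole (AC100). Reaction: 10nM enzyme, 100uM Luciferin-H (equal to KM), 25mM KPO4, 10 min compound preincubation, then 60 min with NADPH regeneration, both at 37C.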

[18] = biological target: 3',5'-cyclic-AMP phosphodiesterase 4B (Homo sapiens) (UniProt Q07343); assay: qHTS Assay for Inhibitors of PDE-IV (AID 607; active means well fitted activation curve with a large enough effect in the main read-out, with a control signal flat, not every such curve was filed as active; further: % of control where 0% means no effect); details: HEK293 ACTOne CNG channel cells, membrane potential fluorescence; series mostly up to 22.9 µM
Outline: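 Live HEK293 cells with a modified cyclic nucleotide-gated (CNG) channel report intracellular cAMP via membrane-potential dye fluorescence (ex 535/em 590 nm). Endogenous PDE-IV was targeted. Compounds were tested at up to 22.9 uM final; RO 20-1724 100 uM served as control.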

Lysosomal acid glucosylceramidase (Homo sapiens), sequence (P04062 whole entry, looked up): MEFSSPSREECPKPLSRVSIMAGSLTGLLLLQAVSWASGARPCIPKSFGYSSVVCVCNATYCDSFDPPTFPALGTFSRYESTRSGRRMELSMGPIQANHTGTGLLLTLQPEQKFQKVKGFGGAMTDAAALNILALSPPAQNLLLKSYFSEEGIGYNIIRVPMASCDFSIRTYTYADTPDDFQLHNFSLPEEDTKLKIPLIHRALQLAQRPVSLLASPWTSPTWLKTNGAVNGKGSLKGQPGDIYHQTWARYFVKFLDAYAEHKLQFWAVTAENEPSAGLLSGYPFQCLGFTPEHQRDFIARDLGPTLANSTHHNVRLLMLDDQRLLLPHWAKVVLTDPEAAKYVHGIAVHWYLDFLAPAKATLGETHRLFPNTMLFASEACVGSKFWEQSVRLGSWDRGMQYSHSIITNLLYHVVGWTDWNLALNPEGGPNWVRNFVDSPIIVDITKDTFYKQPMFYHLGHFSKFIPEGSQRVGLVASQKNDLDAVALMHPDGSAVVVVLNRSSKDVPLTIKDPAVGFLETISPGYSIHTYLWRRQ
Dual specificity protein kinase CLK4 (Homo sapiens), sequence (Q9HAZ1 whole entry, looked up): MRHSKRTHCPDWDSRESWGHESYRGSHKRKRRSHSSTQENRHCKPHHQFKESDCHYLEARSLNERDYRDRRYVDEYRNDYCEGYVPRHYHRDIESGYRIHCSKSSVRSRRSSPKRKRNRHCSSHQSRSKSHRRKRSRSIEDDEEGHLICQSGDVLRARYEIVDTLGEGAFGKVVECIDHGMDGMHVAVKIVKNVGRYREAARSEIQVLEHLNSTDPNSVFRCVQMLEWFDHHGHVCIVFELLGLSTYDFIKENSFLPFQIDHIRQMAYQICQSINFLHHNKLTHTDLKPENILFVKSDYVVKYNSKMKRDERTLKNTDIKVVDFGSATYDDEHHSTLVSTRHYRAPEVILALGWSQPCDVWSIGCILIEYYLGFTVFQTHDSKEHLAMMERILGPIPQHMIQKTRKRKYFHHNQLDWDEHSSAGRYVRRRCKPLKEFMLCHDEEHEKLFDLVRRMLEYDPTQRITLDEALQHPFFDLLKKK
Cytochrome P450 2C19 (Homo sapiens), sequence (P33261 whole entry, looked up): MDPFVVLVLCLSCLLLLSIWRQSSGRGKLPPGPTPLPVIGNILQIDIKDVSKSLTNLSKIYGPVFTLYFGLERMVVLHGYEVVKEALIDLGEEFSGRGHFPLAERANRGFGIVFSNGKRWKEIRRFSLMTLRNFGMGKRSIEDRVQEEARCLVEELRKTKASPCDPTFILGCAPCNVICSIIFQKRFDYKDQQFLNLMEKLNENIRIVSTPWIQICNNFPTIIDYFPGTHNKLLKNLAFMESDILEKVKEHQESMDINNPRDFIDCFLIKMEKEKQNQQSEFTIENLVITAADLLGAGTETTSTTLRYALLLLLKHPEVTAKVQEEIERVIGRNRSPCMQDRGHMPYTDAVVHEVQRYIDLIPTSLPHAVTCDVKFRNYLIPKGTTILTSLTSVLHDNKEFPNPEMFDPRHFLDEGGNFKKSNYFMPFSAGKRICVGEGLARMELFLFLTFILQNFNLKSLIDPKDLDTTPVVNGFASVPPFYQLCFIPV
Glucocorticoid receptor (Homo sapiens), sequence (P04150 whole entry, looked up, the tested form may be a part): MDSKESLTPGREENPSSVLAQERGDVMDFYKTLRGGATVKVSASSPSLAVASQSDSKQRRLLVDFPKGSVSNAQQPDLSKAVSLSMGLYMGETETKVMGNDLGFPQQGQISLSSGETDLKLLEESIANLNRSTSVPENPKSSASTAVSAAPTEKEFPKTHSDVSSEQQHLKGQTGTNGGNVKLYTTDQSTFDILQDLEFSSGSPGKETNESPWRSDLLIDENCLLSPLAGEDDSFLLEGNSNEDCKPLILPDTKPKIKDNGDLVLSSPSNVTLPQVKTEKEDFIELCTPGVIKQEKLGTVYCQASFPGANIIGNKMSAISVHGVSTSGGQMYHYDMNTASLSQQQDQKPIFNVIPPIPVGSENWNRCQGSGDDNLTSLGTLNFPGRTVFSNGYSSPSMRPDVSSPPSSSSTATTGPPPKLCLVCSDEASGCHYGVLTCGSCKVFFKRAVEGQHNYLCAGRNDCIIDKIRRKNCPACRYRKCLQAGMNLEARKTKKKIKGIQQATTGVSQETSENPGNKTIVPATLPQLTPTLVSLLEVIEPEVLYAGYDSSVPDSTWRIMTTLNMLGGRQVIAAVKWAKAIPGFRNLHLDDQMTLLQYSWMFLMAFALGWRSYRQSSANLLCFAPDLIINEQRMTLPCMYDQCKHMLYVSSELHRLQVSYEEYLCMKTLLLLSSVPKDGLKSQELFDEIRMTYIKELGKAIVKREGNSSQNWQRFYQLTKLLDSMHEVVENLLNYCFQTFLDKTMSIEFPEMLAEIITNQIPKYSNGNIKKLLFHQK
3',5'-cyclic-AMP phosphodiesterase 4B (Homo sapiens), sequence (Q07343 whole entry, looked up): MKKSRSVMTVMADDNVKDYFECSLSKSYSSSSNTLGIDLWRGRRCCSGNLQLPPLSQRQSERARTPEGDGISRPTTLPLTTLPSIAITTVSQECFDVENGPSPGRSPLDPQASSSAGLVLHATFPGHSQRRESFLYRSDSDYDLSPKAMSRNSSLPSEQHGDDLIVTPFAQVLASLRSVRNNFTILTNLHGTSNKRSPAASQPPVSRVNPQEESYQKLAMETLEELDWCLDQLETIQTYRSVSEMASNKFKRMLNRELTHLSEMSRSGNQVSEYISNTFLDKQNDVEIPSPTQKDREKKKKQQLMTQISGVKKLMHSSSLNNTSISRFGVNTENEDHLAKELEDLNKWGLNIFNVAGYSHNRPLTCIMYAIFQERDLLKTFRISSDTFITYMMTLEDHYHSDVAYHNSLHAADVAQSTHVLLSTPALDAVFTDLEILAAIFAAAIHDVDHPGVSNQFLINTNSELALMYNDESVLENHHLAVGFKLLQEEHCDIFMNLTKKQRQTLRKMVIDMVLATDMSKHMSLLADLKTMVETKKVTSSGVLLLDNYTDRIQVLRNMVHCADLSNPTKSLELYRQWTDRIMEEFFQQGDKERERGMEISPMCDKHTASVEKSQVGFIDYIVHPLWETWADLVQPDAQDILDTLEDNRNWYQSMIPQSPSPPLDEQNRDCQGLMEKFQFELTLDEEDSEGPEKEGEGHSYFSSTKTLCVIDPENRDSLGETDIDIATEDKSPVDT
Cytochrome P450 3A4 (Homo sapiens), sequence (P08684 whole entry, looked up): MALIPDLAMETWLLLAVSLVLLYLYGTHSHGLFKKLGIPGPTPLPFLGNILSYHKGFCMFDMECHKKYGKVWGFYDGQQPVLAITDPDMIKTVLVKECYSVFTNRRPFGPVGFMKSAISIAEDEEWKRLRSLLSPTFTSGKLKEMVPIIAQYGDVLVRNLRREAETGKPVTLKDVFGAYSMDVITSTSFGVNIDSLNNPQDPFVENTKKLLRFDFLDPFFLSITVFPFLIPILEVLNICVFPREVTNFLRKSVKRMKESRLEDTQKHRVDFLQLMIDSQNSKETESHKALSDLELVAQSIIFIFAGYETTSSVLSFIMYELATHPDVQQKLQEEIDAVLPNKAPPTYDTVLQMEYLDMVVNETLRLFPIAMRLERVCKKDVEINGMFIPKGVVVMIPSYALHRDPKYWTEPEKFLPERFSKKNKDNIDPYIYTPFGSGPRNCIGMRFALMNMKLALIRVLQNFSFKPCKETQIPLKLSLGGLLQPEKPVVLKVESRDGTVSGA
Cytochrome P450 1A2 (Homo sapiens), sequence (P05177 whole entry, looked up): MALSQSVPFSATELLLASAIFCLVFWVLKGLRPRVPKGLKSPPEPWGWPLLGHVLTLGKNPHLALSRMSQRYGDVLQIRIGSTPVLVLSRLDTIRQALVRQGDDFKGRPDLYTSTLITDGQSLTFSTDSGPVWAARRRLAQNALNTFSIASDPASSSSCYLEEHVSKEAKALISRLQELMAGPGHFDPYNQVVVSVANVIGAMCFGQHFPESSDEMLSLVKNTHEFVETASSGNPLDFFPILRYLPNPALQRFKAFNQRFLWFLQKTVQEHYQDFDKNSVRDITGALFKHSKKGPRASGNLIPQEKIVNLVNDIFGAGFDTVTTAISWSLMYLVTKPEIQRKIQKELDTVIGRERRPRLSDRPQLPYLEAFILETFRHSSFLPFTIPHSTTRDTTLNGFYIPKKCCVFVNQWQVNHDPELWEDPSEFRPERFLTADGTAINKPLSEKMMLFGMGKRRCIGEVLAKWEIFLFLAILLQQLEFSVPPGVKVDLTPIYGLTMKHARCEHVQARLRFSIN
Ubiquitin carboxyl-terminal hydrolase 1 (Homo sapiens), sequence (O94782 whole entry, looked up): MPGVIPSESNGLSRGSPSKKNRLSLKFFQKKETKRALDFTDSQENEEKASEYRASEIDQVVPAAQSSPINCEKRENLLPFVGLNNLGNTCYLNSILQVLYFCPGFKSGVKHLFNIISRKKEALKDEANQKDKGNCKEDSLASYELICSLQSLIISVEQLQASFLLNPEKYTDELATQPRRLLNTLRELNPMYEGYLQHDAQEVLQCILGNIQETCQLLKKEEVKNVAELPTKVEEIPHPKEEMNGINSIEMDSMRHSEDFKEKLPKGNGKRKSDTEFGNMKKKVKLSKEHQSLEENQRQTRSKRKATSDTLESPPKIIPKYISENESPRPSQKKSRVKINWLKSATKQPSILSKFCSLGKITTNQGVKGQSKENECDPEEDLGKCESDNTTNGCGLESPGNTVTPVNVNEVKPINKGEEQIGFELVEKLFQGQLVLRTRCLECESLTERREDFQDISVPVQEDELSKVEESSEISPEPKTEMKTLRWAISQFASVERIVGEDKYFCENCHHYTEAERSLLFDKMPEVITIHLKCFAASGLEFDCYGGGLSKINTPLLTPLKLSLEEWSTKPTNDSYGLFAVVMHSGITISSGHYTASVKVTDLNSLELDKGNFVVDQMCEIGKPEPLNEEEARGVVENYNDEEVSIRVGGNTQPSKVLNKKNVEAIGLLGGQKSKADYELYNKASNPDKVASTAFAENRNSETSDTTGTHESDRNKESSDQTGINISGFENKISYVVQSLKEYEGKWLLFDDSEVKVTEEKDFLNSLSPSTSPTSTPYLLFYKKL

SMILES | Potency [1] | activity change, negative = inhibition [2] [%] | Potency [3] | activity change, negative = inhibition [4] [%] | outcome [5] | Potency [6] [µM] | Potency [7] | outcome [8] | Potency [9] | Potency [10] | Potency [11] | Potency [12] | Potency [13] | Potency [14] [µM] | Potency [15] | activation [16] [%] | Potency [17] | Potency [18] | Potency [16]
Cc1nc2cnc(N3CCN(C)CC3)nc2n(CCc2ccccc2)c1=O | > 11.4 µM | 0.08 | 10 µM (active) | -16.9 | inactive | > 46 | inactive | inactive | 2.51 µM (active) | 5.01 µM (active) | inactive | inactive | inactive |  |  |  |  |  | 
CN(C)c1ncc2nc(CCc3ccccc3)c(=O)n(CCc3ccccc3)c2n1 | > 11.4 µM | -11.1 | 6.31 µM (active) | -22.4 | inactive | > 46 |  | inactive |  |  | inactive | inactive |  | > 9.22 | 6.31 µM (active) | 21.3 |  |  | 
CS(=O)(=O)Nc1cccc(-c2nc(Nc3ccncc3)c3ccccc3n2)c1 | 7.2 µM (active) | -17.9 | 0.631 µM (active) |  | inactive | > 46 |  | inactive |  | 5.01 µM (active) | 12.6 µM (active) | 10 µM (active) | inactive | > 46 | 3.98 µM (active) |  |  |  | 
COc1cccc(-c2ccc3ncnc(Nc4ccccc4)c3c2)c1 | > 11.4 µM |  | 1 µM (active) |  | inactive | > 46 | inactive | inactive |  | 0.501 µM (active) | 2 µM (active) | 2.82 µM (active) | inactive | > 46 |  |  |  |  | 
COc1ccc(CNc2ncncc2-c2ccccc2OC)c(OC)c1 | > 11.4 µM | -23.4 | 5.01 µM (active) | -12.1 | inactive | > 46 | inactive | inactive |  | 2 µM (active) | inactive | inactive | inactive |  | 0.316 µM (active) |  |  |  | 
COc1ccc2[nH]cc(CCNc3ncnc4ccc(-c5cccc(C#N)c5)cc34)c2c1 | > 11.4 µM |  | 2.51 µM (active) |  | inactive | > 46 | inactive | inactive |  | 7.94 µM (active) | 12.6 µM (active) | 15.8 µM (active) |  | > 46 | 2.51 µM (active) |  | 0.0631 µM (active) |  | 
c1ccc2c(NCCN3CCOCC3)nc(-c3ccoc3)nc2c1 | > 11.4 µM | 1.61 | 5.01 µM (active) | -7.47 | inactive | > 46 | inactive | inactive |  |  | inactive | inactive | inactive |  |  | -2.73 |  |  | 
COc1cccc(-c2ccc3ncnc(NCc4ccc(OC)cc4OC)c3c2)c1 | > 11.4 µM |  | 2.51 µM (active) | -18.9 | inactive | > 46 | inactive | inactive |  |  | 35.5 µM (active) | 3.16 µM (active) |  | > 46 | 2.51 µM (active) |  |  |  | 
COc1ccc(Oc2ncc3nc(-c4cccc(C#N)c4)c(=O)n(Cc4cccc(OC)c4)c3n2)cc1 | > 11.4 µM | 7.45 | inactive | -6.12 | inactive | > 46 | inactive | inactive |  |  | inactive | inactive | inactive |  | 2 µM (active) |  |  | inactive | 
Cn1cc(-c2nc3cnc(N4CCNCC4)nc3n(C3CC3)c2=O)c2ccccc21 | > 11.4 µM |  | 12.6 µM (active) | 28.9 |  | > 46 |  | inactive |  |  | inactive | inactive | inactive | > 9.22 |  |  | 3.98 µM (active) | inactive | 
COc1ccccc1-c1nccc(N2CCN(C)CC2)n1 | > 11.4 µM | 15.6 |  | -18.8 | inactive | > 46 | inactive |  |  |  | inactive | inactive | inactive | > 46 |  | 26.2 |  | inactive | 
Cc1ccccc1-c1ccc2ncnc(-n3ccnc3)c2c1 | > 11.4 µM |  | 0.794 µM (active) |  |  | > 46 | inactive | inactive |  | 2 µM (active) | 7.94 µM (active) | 7.08 µM (active) | inactive | > 46 | 0.501 µM (active) |  |  |  | 
CN(C)c1ccc(-c2nccc(Nc3ccc(F)cc3)n2)cc1 |  | -4.1 | 0.501 µM (active) | -29.4 | inactive | > 46 | inactive | inactive |  | 3.16 µM (active) | 17.8 µM (active) | 14.1 µM (active) |  | > 46 |  |  |  | inactive | 
COCCn1c(=O)c(-c2cc(F)cc(F)c2)nc2cnc(N3CCN(C)CC3)nc21 | > 11.4 µM | 19.3 | 15.8 µM (active) |  |  | > 46 | inactive |  |  |  | inactive | inactive | inactive | > 9.22 |  |  |  | inactive | 3.16 µM (active)
